# From PubChem BioAssay (NCATS)
# Results filed as inconclusive are left out. A call without a number means that no potency is given here. Activity calls are given as the source filed them. Calls follow the shape of the dose curve; as a rule, active = well fitted curve in the direction sought with a large enough effect; inconclusive = small, poorly fitted or top-dose-only effect, or another doubt; inactive = no such curve, though single readings can be large; an effect the other way counts as inactive or inconclusive.
# Key:
# [1] = qHTS of pediatric cancer cell lines to identify multiple opportunities for drug repurposing: Confirmatory screen for SJ-GBM2 cells (AID 1347116); also: nearly all actives have a fitted effect of over 60% in size
# Method in brief: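 Viability measured as metabolically active cells via CellTiter-Glo luminescence following 48 hours of compound exposure, 11-point dilutions in confirmatory testing. 500-1,000 cells/well plated 5 hours before dosing; controls were DMSO and 2.3 µM bortezomib.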
# [2] = qHTS of pediatric cancer cell lines to identify multiple opportunities for drug repurposing: Confirmatory screen for BT-37 cells (AID 1347117); also: potency is read from the fitted curve at half-maximal effect; nearly all actives have a fitted effect of over 55% in size
# Method in brief: (§1)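 Cells (500-1,000/well) in growth media were settled 5 h at 37 degrees C, then given compounds for 48 h. Viability was read as CellTiter-Glo luminescence. Primary runs used MIPE at 11 points (0.78 nM-46 µM) and NPC at 8 points (0.59 nM-46 µM); follow-ups used 11 points.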
# [3] = qHTS of pediatric cancer cell lines to identify multiple opportunities for drug repurposing: Confirmatory screen for TC32 cells (AID 1347118);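 also: potency is read from the fitted curve at half-maximal effect; cells exposed to compound for 48 h before the read; nearly all actives have a fitted effect of over 65% in size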
# Method in brief: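 Luminescent CellTiter-Glo read-out of metabolically active TC32 cells after 48 h compound exposure. Primary: MIPE 11-point, 0.78 nM–46 µM; NPC 8-point, 0.59 nM–46 µM. Confirmatory: 11-point dilutions.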
# [4] = qHTS of pediatric cancer cell lines to identify multiple opportunities for drug repurposing: Confirmatory screen for MG 63 (6-TG R) cells (AID 1347119); also: potency is read from the fitted curve at half-maximal effect; nearly all actives have a fitted effect of over 55% in size
# Method in brief: as §1
# [5] = qHTS of pediatric cancer cell lines to identify multiple opportunities for drug repurposing: Confirmatory screen for U-2 OS cells (AID 1347122); also: nearly all actives have a fitted effect of over 65% in size
# Method in brief: as §1
# [6] = qHTS of pediatric cancer cell lines to identify multiple opportunities for drug repurposing: Confirmatory screen for Rh18 cells (AID 1347125); also: nearly all actives have a fitted effect of over 55% in size
# Method in brief: as §1
# [7] = qHTS of pediatric cancer cell lines to identify multiple opportunities for drug repurposing: Confirmatory screen for Saos-2 cells (AID 1347127); also: potency is read from the fitted curve at half-maximal effect; nearly all actives have a fitted effect of over 60% in size
# Method in brief: as §1
# [8] = qHTS of pediatric cancer cell lines to identify multiple opportunities for drug repurposing: Confirmatory screen for OHS-50 cells (AID 1347128);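 also: potency is read from the fitted curve at half-maximal effect; compound exposure lasted 48 h at 37 degrees C; nearly all actives have a fitted effect of over 55% in size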
# Method in brief: as §1
# [9] = qHTS of pediatric cancer cell lines to identify multiple opportunities for drug repurposing: Confirmatory screen for SK-N-SH cells (AID 1347129);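 also: cells exposed to compound for 48 h before viability read; nearly all actives have a fitted effect of over 60% in size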
# Method in brief: as §1
# [10] = system: Zika virus NS2B-NS3 protease; test: Primary screen GU AMC qHTS for Zika virus inhibitors (AID 1347154); also: nearly all actives have a fitted effect of over 70% in size
# Method in brief: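 Unlinked Zika NS2B hydrophilic domain/NS3 protease domain noncovalent complex (25 nM final) in 10 mM Tris-HCl pH 8.0, 0.01% Tween 20, with AMC peptide substrate. Fluorescence (ex 340, em 450 nm) change over 15 min, room temperature; percent inhibition fitted to 4-parameter Hill equation.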
# [11] = Confirmatory screen GU Rhodamine qHTS for Zika virus inhibitors qHTS (AID 1347157); also: nearly all actives have a fitted effect of over 70% in size
# Method in brief: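 Enzyme 25 nM in Tris-HCl pH 8.0 + 0.01% Tween 20; compounds up to 114 microM, 15 min RT dark; + Rhod110 substrate 1.5 microM; read t0 and 15 min; delta fluorescence → % inhibition → 4-parameter Hill fit.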
# [12] = ZIKV-mCherry secondary qHTS for Zika virus inhibitors (AID 1347158); also: top concentration of the series differs between compounds
# Method in brief: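 Vero, 5,000 cells/well, o/n 37 °C; cpd pin-transferred in DMSO; ZIKV-mCherry MOI 1, 48-72 h 37 °C; 32% PFA stock fix, Hoechst; imaged 10x DAPI/mCherry; mCherry+ threshold 450 RFU; % infection.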
# [13] = system: Zika virus NS2B-NS3 protease (unlinked complex); test: Primary screen GU Rhodamine qHTS for Zika virus inhibitors: Unlinked NS2B-NS3 protease assay (AID 1347159); also: potency is read from the fitted curve at half-maximal effect; nearly all actives have a fitted effect of over 60% in size
# Method in brief: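 Noncovalent NS2B hydrophilic domain–NS3 protease domain complex (25 nM) preincubated 15 min at room temperature with compounds (up to 114 microM) in 10 mM Tris-HCl pH 8.0, 0.01% Tween 20; 1.5 microM Rhodamine110 substrate added, fluorescence change over 15 min fitted to Hill equation.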
smiles,measurement,setting,value
CC(C)(C)C(=O)OCOP(=O)(COCCn1cnc2c(N)ncnc21)OCOC(=O)C(C)(C)C,Potency,[1],inactive
same,Potency,[2],3.69 µM (active)
same,Potency,[3],1.17 µM (active)
same,Potency,[4],5.22 µM (active)
same,Potency,[5],inactive
same,Potency,[6],inactive
same,Potency,[7],14.7 µM (active)
same,Potency,[8],16.5 µM (active)
same,Potency,[9],inactive
same,Potency,[10],inactive
COc1ccc(-c2ccc3cc(C(=O)O)ccc3c2)cc1C12CC3CC(CC(C3)C1)C2,outcome,[11],inactive
CC(C)(Sc1cc(C(C)(C)C)c(O)c(C(C)(C)C)c1)Sc1cc(C(C)(C)C)c(O)c(C(C)(C)C)c1,outcome,[11],inactive
COC(=O)Nc1nc2ccc(C(=O)c3ccccc3)cc2[nH]1,outcome,[12],inactive
CNC(=O)c1cc(Oc2ccc(NC(=O)Nc3ccc(Cl)c(C(F)(F)F)c3)cc2)ccn1,Potency,[13],8.91 µM (active)
